Assay results reported in PubChem BioAssay (EPA / NIEHS).
The source made the active and inactive calls. How the source made its calls: active means hit-call score of the fitted dose curve at least 0.9, where 1 is the maximum; inactive means score below 0.9.

Each molecule was assayed on growth arrest and DNA damage 45 (GADD45A), GADD45A (gene 1647) (assay: LTEA_HepaRG_GADD45A: Life Technologies and Expression Analysis (LTEA) Assay for growth arrest and DNA damage 45 (GADD45A) using HepaRG (AID 2283458)). Conditions: mRNA level, 48 h; actives raise or lower the signal.
Procedure: LTEA_HepaRG is a cell based, multiplexed-readout assay that uses HepaRG, a human liver cell line, with measurements taken at 48 hours after chemical dosing on a 96-well plate.LTEA_HepaRG_GADD45A is one of 102 assay component(s) measured in the LTEA HepaRG cell culture assay. It is a marker of Oxidative Stress.Data from the assay component LTEA_HepaRG_GADD45A was analyzed into 1 endpoint. This assay endpoint, LTEA_HepaRG_GADD45A, was analyzed with bidirectional fitting relative to DMSO as the negative control and baseline of activity. Using a type of inducible reporter, measures of mRNA induction for gain or loss-of-signal activity can be used to understand regulation of transcription factor activity. To generalize the intended target to other relatable targets, this assay endpoint is annotated to the cell cycle intended target family, where the subfamily is Oxidative Stress.
A total of 1060 chemcials from the ToxCast library were tested in eight-point concentration-response experiments. Cell culture and cytotoxicity assays were conducted at Thermo Fisher Scientific's Custom Services facility (Madison, WI). A single lot of human HepaRG cells (Thermo Fisher Scientific, Frederick, MD) was used for the cell culture experiments. 96-well format collagen type I coated plates of human HepaRG cells were prepared using established methods. Briefly, cryopreserved HepaRG cells were thawed, plated at a density of approximately 100,000 cells/well in HepaRG Thaw, Plate, and General Purpose media (HPRG770, Thermo Fisher Scientific), and incubated for 48 hours. 0.5% DMSO was selected as vehicle control to balance the requisite need of DMSO in HepaRG cultures to maintain differentiation (for example, baseline metabolism, proportions of hepatocytes vs. cholangiocytes), while enabling further hepatic receptor pathway activation (for example, PXR and CAR) in response to chemical exposure. 48 hours after plating, the culture medium was replaced with HepaRG Serum-Free Incudtion Media. Cells were exposed to each test chemical in duplicate and maintained in CO2 incubators for another 48 hours. Chemical plates were thawed to room temperature and 200x concentrations of treatment groups were prepared. 8-point conentration-reponse curves were made with the highest exposure at 100 uM, followed by half-log dilutions, all in 0.5% DMSO. Each test plate contained variouse controls, induction positive controls (1mM phenobarbital), cytotoxicity positive controls ([…] aflatoxin B1), vehicle controls (0.5% DMSO), and total lysis controls (0.5% DMSO). Cell morphology images were taken using an Essen IncuCyte FLR automated microscope, with six 96-well plates imaged in about 24 minutes. Images were captured and exported and JPEG files. Spent culture media was transfered to black-well plates for the LDH assay, and remaining media was sorted at -80 C for later use. Cells were treated with RLT buffer and frozen until shipped for gene expression analysis. Total RNA was isolated from the cell suspension in 75 uL of Buffer RLT (Qiagen, Germantown, MD 20874) by Quintiles/Expression Analysis (Durham, NC) using a custom isolation procedure. Total RNA from each plate well was transferred to a preamplification plate. Fluidigm's 96.96 Dynamic ArrayTM (Fluidigm, Amsterdam, the Netherlands) technology was used for gene expression analyses by quantitative reverse transcription polymerase chain reaction (qRT-PCR, performed by Quintiles/Expression Analysis, Durham, NC)89. Standard TaqManTM Assays (Applied Biosystems/ThermoFisher Scientific, Foster City, CA) were used to assess the expression of 93 genes selected based on their selectivity and sensitivity to important hepatic receptors known to be modulated by environmental chemicals; importance in human hepatocyte functionality; and hepatotoxicity. […]
`CC(=O)C(C)=CC1C(C)=CCCC1(C)C` (stereo not given) was tested, and the outcome was “inactive”.
In the case of `CCCCN(CCCC)CCCC`, the outcome is reported as “inactive”.
With `CC1=C(/C=C/C(C)=C/C=C/C(C)=C/CO)C(C)(C)CCC1` the outcome was “inactive”.
With `CCCCCCC(=O)OCC` the outcome was “inactive”.
For `COc1cc(C=O)ccc1O`, the outcome was “inactive”.
`O=[N+]([O-])C(CO)(CO)CO` was tested, and the outcome was “inactive”.
In the case of `CCOc1ccc2c(c1)C(C)=CC(C)(C)N2`, the outcome is reported as “inactive”.
`Cc1ccc(C(C)C)c(O)c1` was tested, and the outcome was “inactive”.
For `Cc1ccc(C)c(C)c1`, the outcome was “inactive”.
In the case of `NC(=O)Cn1c(=O)cc(CCN2CCN(c3nccc4sccc34)CC2)c2ccc(F)cc21`, the outcome is reported as “inactive”.
For `COc1cc(S(=O)(=O)O)c(C)cc1N=Nc1c(O)ccc2cc(S(=O)(=O)O)ccc12`, the outcome was “inactive”.
With `CN1CCN(Cc2cc(-c3ccc4[nH]c(=O)oc4c3)co2)[C@@H](c2ccc(F)cc2)C1` the outcome was “inactive”.
`CC(C)c1ccc(C(=O)N=C(N)N)cc1S(C)(=O)=O` was tested, and the AC50 was 0.676 µM (active).
`O=C(OCCCCCOC(=O)c1ccccc1)c1ccccc1` was tested, and the AC50 was 2.13 µM (active).
`CNC(=O)[C@H]1O[C@@H](n2cnc3c(NCc4cc(Cl)ccc4OCc4cc(C)no4)ncnc32)[C@H](O)[C@@H]1N` was tested, and the outcome was “inactive”.
`C[Si]1(C)O[Si](C)(C)O[Si](C)(C)O[Si](C)(C)O1` was tested, and the outcome was “inactive”.
For `CCCCCCCCCCCCCCCCCC(=O)O`, the outcome was “inactive”.
With `CCNc1cccc(C)c1` the outcome was “inactive”.
In the case of `Cc1c(C(=O)O)c(O)cc2c1C(=O)c1c(O)c([C@@H]3O[C@H](CO)[C@@H](O)[C@H](O)[C@H]3O)c(O)c(O)c1C2=O`, the outcome is reported as “inactive”.
In the case of `O=C(O)CCCCC(=O)O`, the outcome is reported as “inactive”.
For `COCCOC[C@H](CC1(C(=O)NC2CCC(C(=O)O)CC2)CCCC1)C(=O)Oc1ccc2c(c1)CCC2` (stereo not given in full), the outcome was “inactive”.
`CC(=O)OC/C=C(\C)CCC=C(C)C` was tested, and the outcome was “inactive”.
With `CCCCCCCCCCCCCCCC` the outcome was “inactive”.
In the case of `FC(F)(F)C(F)(F)C(F)(F)C(F)(F)C(F)(F)C(F)(F)CCI`, the outcome is reported as “inactive”.
In the case of `COc1ccc(C)cc1N`, the outcome is reported as “inactive”.
With `COc1ccc2c(c1)c(CC(=O)O)c(C)n2C(=O)c1ccc(Cl)cc1` the outcome was “inactive”.
With `CC=Cc1ccc(O)c(OC)c1` the outcome was “inactive”.
In the case of `Cc1ccccc1Cl`, the outcome is reported as “inactive”.
`C=CCOC(=O)c1ccccc1C(=O)OCC=C` was tested, and the outcome was “inactive”.
With `CCc1c(C(=O)NN2CCCCC2)nn(-c2ccc(Cl)cc2Cl)c1-c1ccc(Br)cc1` the AC50 was 82.1 µM (active).
For `CCCCCC(=O)O`, the outcome was “inactive”.
In the case of `Cc1ccc(C)c(O)c1C`, the outcome is reported as “inactive”.
With `COC(=O)c1ccc(O)cc1` the outcome was “inactive”.
With `COc1ccc(S(=O)(=O)N2C(=O)[C@@](c3ccccc3OC)(N3C[C@H](O)C[C@H]3C(=O)N(C)C)c3cc(Cl)ccc32)c(OC)c1` the AC50 was 87.9 µM (active).
`CCCCCCCCCCCCCO` was tested, and the outcome was “inactive”.
With `CC(=O)Oc1ccccc1C(=O)O` the outcome was “inactive”.
In the case of `Cc1ccc(N(C)C)cc1`, the outcome is reported as “inactive”.
In the case of `CCCCCCCCCCO`, the outcome is reported as “inactive”.
`CCCCOC(=O)CCCCCCCCC(=O)OCCCC` was tested, and the outcome was “inactive”.
`CC1(C)NC(=O)NC1=O` was tested, and the outcome was “inactive”.
